From PubChem BioAssay
CHRM1 antagonist = antagonists of human M1 muscarinic receptor; CHO-K1 hM1, Fluo-8 calcium fluorescence, ACh EC80 antagonist; inhibition, % at 3 µM; 1.3% of 360,000 active; AID 588852;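 active = percent inhibition above its own plate's cutoff, namely the mean of that plate's compound wells plus 3 SD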;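 note: peak over basal fluorescence ratio during 140 s after agonist addition; 0% = ACh EC80 plus DMSO and 100% = DMSO alone without agonist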
Target sequence (P11229 whole entry, looked up): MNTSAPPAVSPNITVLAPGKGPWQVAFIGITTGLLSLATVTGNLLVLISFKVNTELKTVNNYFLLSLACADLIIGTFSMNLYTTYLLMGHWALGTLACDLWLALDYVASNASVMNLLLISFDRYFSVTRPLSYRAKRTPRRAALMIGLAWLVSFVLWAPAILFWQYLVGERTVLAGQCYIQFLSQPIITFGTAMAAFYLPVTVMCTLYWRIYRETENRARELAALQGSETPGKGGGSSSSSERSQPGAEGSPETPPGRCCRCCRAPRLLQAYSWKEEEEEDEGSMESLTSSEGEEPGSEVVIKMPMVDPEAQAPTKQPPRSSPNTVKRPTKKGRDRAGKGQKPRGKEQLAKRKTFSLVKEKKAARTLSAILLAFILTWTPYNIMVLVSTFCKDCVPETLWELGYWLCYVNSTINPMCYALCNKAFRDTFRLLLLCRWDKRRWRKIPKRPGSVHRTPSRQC
CHO-K1 Ca ag = counter-screen for M1 agonists: effect in parental CHO-K1 cells | Fluo-8 calcium fluorescence; scaled to maximal ATP response, vehicle zero | activation, % at 3 µM | 0.48% of 360,000 active | AID 602248; in the data active = activation above about 15%;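 note: untransfected CHO-K1 host cells lacking M1 receptor as counterscreen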
CHO-K1 Ca antag = M1 antagonist counterscreen hit in parental CHO-K1 cells; 0.6% of 360,000 active; AID 602250; inhibition, % at 3 µM; ATP-induced calcium, Fluo-8 fluorescence;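 active = inhibition above a per-plate cutoff, the plate's mean sample inhibition plus 3 SD, cut at about 24% in these data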;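 note: 0% = DMSO plus EC80 ATP and 100% = DMSO alone without ATP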
CHRM1 PAM = potentiates human M1 receptor response to acetylcholine; P11229; CHO-K1 hM1, Fluo-8 calcium fluorescence, ACh EC20; 0% = ACh EC20, 100% = maximal ACh; activation, % at 3 µM; 0.088% of 360,000 active; AID 588819; in the data active = activation above about 19%, passing the limit was not always enough
CHRM1 agonist = human M1 muscarinic receptor agonism | P11229 | CHO-K1 hM1, Fluo-8 calcium fluorescence, agonist mode; 0% DMSO, 100% acetylcholine EC100 | activation, % at 3 µM | 0.33% of 360,000 active | AID 588814;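 active = activation above the run's mean compound activation plus 3 SD, cut at about 16% in these data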;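 note: peak over basal fluorescence ratio within a 140 s kinetic read after compound addition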
CHO-K1 Ca PAM = nonselective activator or artifact in parental CHO-K1 calcium assay. AID 602247. activation, % at 3 µM. 0.02% of 360,000 active. ATP EC20, Fluo-8 calcium fluorescence; 0% at ATP EC20, 100% at ATP max;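 active = activation above the run cutoff, the mean activation of all test compounds plus 3 SD, cut at about 40% in these data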;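 note: peak over basal fluorescence ratio in a 140 s read after ATP addition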
* hit, by the source's call; . = no result shown. The list is not random: actives were taken first. Their share in the collection is about 2.4%.

SMILES | CHRM1 antagonist | CHO-K1 Ca ag | CHO-K1 Ca antag | CHRM1 PAM | CHRM1 agonist | CHO-K1 Ca PAM
CCCCn1c(-c2csc3c2CCC(C)C3)n[nH]c1=S (stereo not drawn) | 47.3* | 1.1 | -16.3 | -21.0 | -7.6 | 21.6
O=C(Nc1ccccc1Cl)c1ccc2c(=O)n3c(nc2c1)CCC3 | 0.6 | 1.3 | -21.4 | 2.2 | -1.5 | 15.8
Cc1ccccc1C(=O)NCC(C)NC(=O)c1ccccc1C (stereo not drawn) | 11.4 | 4.6 | 6.1 | 0.0 | -1.8 | 1.6
Cc1ccc(C(=O)NC2CCN(CC(=O)Nc3ccccc3Cl)CC2)cc1 | -17.0 | 15.6* | 0.1 | 9.4 | 1.0 | 4.9
COc1ccc(Br)c(C(=O)OCC(=O)N2CCC(Cc3ccccc3)CC2)c1 | -7.1 | -0.4 | -2.7 | 7.1 | -0.9 | 4.7
Cc1ccc(Cl)cc1N1CCN(c2cccc[n+]2C)CC1 | 47.9* | 4.2 | -3.2 | -19.3 | -5.5 | 14.2
O=C1C2C3C=CC(C4CC34)C2C(=O)N1c1cccc2ccccc12 (stereo not drawn) | -7.5 | 18.2* | -5.2 | 6.4 | 11.8 | 23.6
CCc1nnc(SCC(=O)NC2CCCC2)nc1CC | 7.1 | -0.2 | 32.7* | 8.9 | -1.4 | -6.0
Nc1[nH]n2c(=O)cc(-c3ccccc3)nc2c1N=Nc1ccc(S(N)(=O)=O)cc1 | -0.1 | -0.7 | 24.7* | 11.8 | -3.1 | -6.1
O=C(Cc1ccccc1)Nc1cccc(-c2nnc(-c3ccco3)o2)c1 | -17.2 | 3.7 | -9.8 | -5.8 | -2.7 | 18.7
C[C@H](NS(=O)(=O)c1ccccc1F)C(=O)OCC(=O)Nc1ccc2c(c1)OCCO2 | -3.1 | 0.3 | -21.7 | -1.5 | -2.4 | 21.9
O=C(COC(=O)c1cc([N+](=O)[O-])ccc1NCCO)Nc1ccc2c(c1)OCO2 | -2.9 | 1.6 | 1.3 | 5.2 | -2.8 | 6.7
COC(=O)[C@@H](NC(=O)N1CCC(Cc2ccccc2)CC1)C(C)C | -3.8 | -0.2 | 0.1 | 1.2 | 0.3 | -10.7
Cc1ccc(NC(=O)c2cc([N+](=O)[O-])ccc2N2CCOCC2)cc1S(=O)(=O)N(C)C | 52.4* | 2.8 | -13.2 | -23.0 | -5.0 | 12.6
COc1ccc(C(=O)Nc2ccccc2C(=O)NCC2CCCO2)cc1 (stereo not drawn) | -8.0 | 2.9 | -11.2 | 9.2 | 0.4 | 4.8
CC(=O)Nc1sc2c(c1C(c1ccccn1)N1CCCC1)CCCC2 (stereo not drawn) | 14.1 | 0.1 | -0.2 | -5.9 | 3.8 | -18.5
CC(NC(=O)c1ccccc1Cl)C(=O)N1CCN(Cc2ccc3c(c2)OCO3)CC1 (stereo not drawn) | -11.9 | 0.3 | -7.8 | 8.1 | -4.3 | 4.4
CC(=O)c1ccc(NC(=S)NC(C)CCc2ccccc2)cc1 (stereo not drawn) | 18.7 | 15.4* | -0.8 | -3.9 | 2.2 | 3.4
N#CC1=C(SCC(=O)c2ccccc2)NC2=C(C(=O)CCC2)C1c1ccco1 (stereo not drawn) | -4.5 | 1.3 | 31.1* | -11.9 | -4.7 | -5.9
CCN(CC)S(=O)(=O)c1csc(C(=O)Nc2ccccn2)c1 | 1.8 | 0.1 | 27.1* | -0.1 | -3.6 | -7.8
Cc1ccc(S(=O)(=O)N2CCC(C(=O)N3CCC3)CC2)cc1 | 1.9 | 1.2 | 1.3 | 1.1 | -0.3 | -12.0
CCN(CCCNC(=O)C1CCN(S(=O)(=O)c2cccc3nonc23)CC1)Cc1ccccc1 | 46.8* | 0.2 | -5.1 | -19.8 | -5.3 | -6.4
CCN1CCN(c2ccc(NC(=O)COc3ccc(Cl)cc3C)cc2)CC1 | 100.3* | 2.3 | -10.6 | -26.8 | -7.7 | 0.3
O=C(CCl)N(c1ccccc1)C1CCS(=O)(=O)C1 (stereo not drawn) | 11.4 | 22.6* | 12.5 | -3.2 | -3.1 | 12.7
CCOc1ccccc1C(=O)NC1CC2CCCC(C1)N2Cc1ccc(C)cc1 (stereo not drawn) | 42.9* | -0.3 | -4.3 | -23.8 | -9.3 | 1.4
SMILES | CHRM1 antagonist | CHO-K1 Ca ag | CHO-K1 Ca antag | CHRM1 PAM | CHRM1 agonist | CHO-K1 Ca PAM
O=C1c2[nH]nc(-c3ccccc3O)c2C(c2ccc(F)cc2)N1Cc1ccco1 (stereo not drawn) | -3.0 | 0.9 | -8.2 | 7.0 | 1.2 | 25.6
CCOC(=O)c1c(NC(=O)C(C)N2CCN(C(=O)c3ccco3)CC2)sc2c1CCCC2 (stereo not drawn) | 37.3* | 0.3 | 3.5 | -11.2 | 19.8* | 2.1
Nc1nc(CN2CCCCCC2)nc(Nc2ccccc2)n1 | -10.3 | 0.1 | -12.1 | 7.0 | -3.5 | 4.0
CN(C)C=Nc1nonc1-c1ccccc1 | -6.2 | 0.8 | -10.5 | 2.9 | -3.5 | 1.5
COc1ccc(-n2nc(C(=O)NCc3ccco3)c3ccccc3c2=O)cc1 | -6.5 | 0.7 | -22.4 | 1.4 | -2.4 | 13.1
O=C(COc1ccc(Br)cc1CO)Nc1ccc(S(=O)(=O)N2CCCC2)cc1 | 58.3* | 3.7 | 4.6 | -26.1 | -3.4 | -22.6
CN(C)CCN(C)C1CN(Cc2ccc(F)cc2)S(=O)(=O)C1 (stereo not drawn) | -6.6 | 0.2 | 14.4 | 6.4 | -10.4 | 10.0
O=C(O)c1ccccc1C(=O)c1cccc2ccccc12 | -8.6 | -0.6 | -6.5 | 9.8 | -8.2 | 11.3
CCOC(=O)Nc1ccc2c(c1)N(C(=O)CN(CC)CC)c1ccccc1C=C2 | 72.4* | 0.1 | -5.2 | -35.3 | -15.2 | -0.3
O=C(NS(=O)(=O)N1CCOCC1)C1=C(N2CCCC2)COC1=O | -6.6 | -0.3 | -7.3 | 10.7 | -2.1 | 17.5
CSc1ccccc1NC(=O)c1ccccc1 | -10.8 | 16.1* | -0.1 | 8.3 | -3.9 | 10.0
COc1ccc(NC(C)=O)cc1NC(C)c1nc2sc(C)c(C)c2c(=O)[nH]1 (stereo not drawn) | 5.8 | 16.7* | -7.3 | -0.9 | -7.9 | 13.8
O=C(NCc1ccccc1)N1CCN(CCO)CC1 | -10.0 | 0.2 | 3.4 | 3.5 | -2.8 | 6.2
CC(=O)N1CCN(C(=O)c2cc(=O)c3ccccc3o2)CC1 | 10.4 | 0.1 | 3.5 | 2.9 | -1.8 | 27.7
CCCCN(C(=O)CSc1nnc(-c2ccc(OC)cc2)n1CC)c1c(N)n(Cc2ccccc2)c(=O)[nH]c1=O | -7.2 | -0.4 | 27.6* | -4.0 | -6.4 | -12.2
COc1ccc(C2C(C(=O)N3CCCC3)c3cc(OC)c(OC)cc3C(=O)N2C)cc1 (stereo not drawn) | -2.6 | 0.3 | 25.8* | 2.1 | -0.4 | -8.4
Cc1ccc(C2N(c3ccccc3)C(=S)N3CCCN23)cc1 (stereo not drawn) | 85.0* | -0.2 | -3.7 | -24.6 | -6.9 | 3.0
COC[C@H]1CCCN1c1ccc2c(c1)O[C@@H](COCc1ccccc1)CN([C@H](C)c1ccccc1)S2(=O)=O | . | 0.0 | 0.8 | . | . | -4.9
N#CC1=C(N)OC2=C(C(=O)CCC2)C1c1cc2c(cc1Br)OCO2 (stereo not drawn) | 30.2* | -0.1 | 28.5* | -11.2 | -8.3 | -9.5
O=C(N/N=C/c1ccccc1)c1ccc(CN2C(=O)c3cccc4cccc2c34)cc1 | -7.7 | 1.2 | -8.8 | 10.4 | 43.4* | 17.8
COC(=O)c1ccc(/C=C/c2c(-c3ccsc3)sc3ccccc23)cc1 | 39.6* | 0.0 | -10.9 | -13.8 | -7.2 | -10.6
CC(C)c1ccc(C(N)=S)cc1 | -10.4 | 0.1 | -12.9 | 8.4 | -2.7 | -5.4
